Measurements from PubChem BioAssay (NCATS).
Values joined by “and” are separate entries in the source; they are usually repeats but may differ in a detail not shown here. Equal values may be shown once. Records with an inconclusive call do not appear. A number with no mark means an inactive call. Active and inactive are the calls of the source. Calls follow the shape of the dose curve; as a rule, active = well fitted activation curve with a large enough effect in the signal ratio (not every such curve was filed as active); inconclusive = small, poorly fitted or top-dose-only effect, or a change in a side signal; inactive = flat fitted curve, though single readings scatter; the % refers to the signal ratio.

assay: qHTS assay for small molecule activators of the p53 signaling pathway (AID 651743); conditions: HCT-116 p53RE-bla, beta-lactamase FRET ratio, 16 h; activation: stronger effect = higher value; as to activation: series mostly up to about 92 µM; % of control where 0% means no effect
Procedure, shortened: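 Agonist-mode quantitative HTS in HCT-116 cells carrying a p53-response-element beta-lactamase reporter; 16 h compound treatment at 37 C, then FRET substrate loading for 2 h at room temperature and fluorescence read.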
Potency is read from the fitted curve at half-maximal effect.

Q: Which activation does the source give for `C[C@]12C/C(=C/O)C(=O)C[C@@H]1CC[C@@H]1[C@@H]2CC[C@@]2(C)[C@H]1CC[C@]2(C)O` here?
A: 23.1%

Q: Which activation does the source give for `OCCOc1ccccc1` here?
A: -4.8% and -3.64%

Q: Which activation does the source give for `CCOP(=S)(OCC)Oc1cc(C)nc(C(C)C)n1` here?
A: -0.592% and 3.54%

Q: Which activation does the source give for `Oc1cccc2cccnc12` here?
A: -0.845% and 2.31%

Q: Which Potency does the source give for `CC(=O)Oc1ccccc1C(=O)Nc1ncc([N+](=O)[O-])s1` here?
A: 12.6 µM (active)

Q: For `O=c1[nH]cc(F)c(=O)[nH]1`, which Potency is on record?
A: 3.98 µM (active)

Q: For `CC(C)(C)CC(C)(C)c1ccc(O)cc1`, which activation is on record?
A: 1.12%

Q: For `N[C@@H](Cc1ccc(N(CCCl)CCCl)cc1)C(=O)O`, which Potency is on record?
A: 39.8 µM (active) and 25.1 µM (active)

Q: With `c1ccc2c(c1)Nc1ccccc1S2` as the molecule, how does the activation read?
A: 4.3% and -2.32%

Q: Which activation does the source give for `C[C@H]1O[C@@H](O[C@H]2[C@@H](O)C[C@H](O[C@H]3[C@@H](O)C[C@H](O[C@H]4CC[C@@]5(C)[C@H](CC[C@@H]6[C@@H]5CC[C@]5(C)[C@@H](C7=CC(=O)OC7)CC[C@]65O)C4)O[C@@H]3C)O[C@@H]2C)C[C@H](O)[C@@H]1O` here?
A: -10.8%

Q: Which activation does the source give for `Oc1ccc(Cl)cc1Cc1ccccc1` here?
A: -3.88% and -4.49%

Q: For `NCC(O)c1ccc(O)cc1` (centres undefined), which activation is on record?
A: -5.43%

Q: With `C[C@]12CCC(=O)C(O)=C1CC[C@@H]1[C@@H]2CC[C@]2(C)C(=O)CC[C@@H]12` as the molecule, how does the activation read?
A: -6.6%

Q: With `Oc1ccccc1-c1ccccc1` as the molecule, how does the activation read?
A: -2.94% and -3.63% and -0.39%
